{"source": "PubChem BioAssay AID589", "about": "(National Center for Advancing Translational Sciences (NCATS), 2007)", "note": "In all, about 59,000 compounds went through this assay and about 6,200 (11%) were called active. Another 9% or so got no clear call; they are omitted. Cut-off read from the data, not from the text of the source: active = max dye-equivalent concentration above about 10 nM; inconclusive = mostly about 1.1 nM to 9.6 nM; inactive = weaker than that. Only a selection was taken, and actives are over-represented in it overall."}
{"experiment": "qHTS Assay for Spectroscopic Profiling in 4-MU Spectral Region", "settings": "compound autofluorescence, 340/450 nm, 4-MU equivalents; hits give high values", "method_in_brief": "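Intrinsic fluorescence at 340/450 nm (ex/em) was read after 15 min at room temperature in pH 8.0, 100 mM Tris. Each compound concentration expressed as 4-MU-equivalent concentration from a six-point 4-MU standard series on each plate.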"}
{"smiles": "COC(=O)c1c(NC(=O)CSc2nncs2)sc2c1CCCCC2", "max dye-equivalent concentration": "inactive"}
{"smiles": "COC(=O)CCSc1nccn1Cc1ccccc1", "max dye-equivalent concentration": "inactive"}
{"smiles": "Cc1ccc(NC(=O)C2CCCN(S(=O)(=O)c3c(C)noc3C)C2)c(C)c1", "note": "(centres undefined)", "max dye-equivalent concentration": "inactive"}
{"smiles": "CCOC(=O)c1cc(C)sc1NC(=O)C1CCC1", "max dye-equivalent concentration": "inactive"}
{"smiles": "COc1c(F)c(F)c(-c2csc(N)n2)c(F)c1F", "max dye-equivalent concentration": "15 nM (active)"}
{"smiles": "COc1ccc2[nH]cc(CCNc3cc(-c4ccccc4CN(C)C)ncn3)c2c1", "max dye-equivalent concentration": "inactive"}
{"smiles": "CCOC(=O)N1CCN(C(=O)C2CCN(S(C)(=O)=O)CC2)CC1", "max dye-equivalent concentration": "inactive"}
{"smiles": "COc1ccc(OC)c(C(c2nnnn2C(C)(C)C)N2CCc3ccccc3C2)c1", "note": "(centres undefined)", "max dye-equivalent concentration": "inactive"}
{"smiles": "CC(=O)c1c(N2CCOCC2)nc(=S)n(-c2cc(C)ccc2C)c1C", "max dye-equivalent concentration": "inactive"}
{"smiles": "CC12C(=O)N(n3cnnc3)C(=O)C1C1C=CC2C1", "note": "(centres undefined)", "max dye-equivalent concentration": "inactive"}
{"smiles": "Cc1noc(C)c1-c1nccc(N2CCOCC2)n1", "max dye-equivalent concentration": "inactive"}
{"smiles": "O=C(c1csnn1)N1CCC2(CCN(Cc3nccs3)CC2)CC1", "max dye-equivalent concentration": "inactive"}
{"smiles": "CCC(c1nnnn1Cc1ccco1)N(CCc1ccccc1)Cc1cc2ccc(OC)cc2[nH]c1=O", "note": "(centres undefined)", "max dye-equivalent concentration": "inactive"}
{"smiles": "O=c1c2ccccc2nnn1CSc1nc2sc3c(c2c(=O)n1CC1CCCO1)CCC3", "note": "(centres undefined)", "max dye-equivalent concentration": "inactive"}
{"smiles": "NC(=O)CSC1=Nc2ccccc2C2=NC(CCC(=O)NCc3ccc(F)cc3)C(=O)N12", "note": "(centres undefined)", "max dye-equivalent concentration": "460 nM (active)"}
{"smiles": "COCCOC(=O)C1=C(C)NC(=O)CC1c1cc2c(cc1Br)OCO2", "note": "(centres undefined)", "max dye-equivalent concentration": "inactive"}
{"smiles": "COc1cc(C(=O)Nc2oc(-c3ccccc3)c(-c3ccccc3)c2C#N)cc(OC)c1OC", "max dye-equivalent concentration": "11 nM (active)"}
{"smiles": "N#Cc1nc(-c2ccc(OCc3ccccc3)cc2)oc1NCCCN1CCOCC1", "max dye-equivalent concentration": "inactive"}
{"smiles": "CCN(Cc1ccncc1)C(=O)[C@@H](CO)c1ccccc1", "max dye-equivalent concentration": "inactive"}
{"smiles": "CCOC(=O)c1cc2cc(C)ccc2[nH]1", "max dye-equivalent concentration": "inactive"}
{"smiles": "CCCC(CCC(=O)OC)(C(=O)OCC)c1csc(N)n1", "note": "(centres undefined)", "max dye-equivalent concentration": "inactive"}
{"smiles": "CC(=O)Nc1ccc(-c2cn3cccnc3n2)cc1", "max dye-equivalent concentration": "6100 nM (active)"}
{"smiles": "CC(=O)Nc1ccc(-c2nn3c(C)nnc3s2)cc1C", "max dye-equivalent concentration": "inactive"}
{"smiles": "Cc1ccc2nc(NC3=NCN(CCc4ccccc4)CN3)nc(C)c2c1", "max dye-equivalent concentration": "inactive"}
{"smiles": "CCOC(=O)N1CCC(NC(=O)CN2C(=O)COc3ccc(C(C)(C)C)cc32)CC1", "max dye-equivalent concentration": "inactive"}
{"smiles": "CCCCN(C)Cc1c(C)[nH]c2ccc(Cl)cc2c1=O", "max dye-equivalent concentration": "inactive"}
{"smiles": "O=C(CC1N=C2c3ccccc3N=C(SCc3ccccc3Cl)N2C1=O)NCc1ccco1", "note": "(centres undefined)", "max dye-equivalent concentration": "18 nM (active)"}
{"smiles": "CCOc1ccc2[nH]c(=O)c(CN(CCCO)C(C)=O)cc2c1", "max dye-equivalent concentration": "300 nM (active)"}
{"smiles": "Cc1c(O)c(Br)c(C)c(O)c1Br", "note": "(tested in a mixture with another compound)", "max dye-equivalent concentration": "inactive"}
{"smiles": "COCCNC(=O)CSc1nc2c(n1-c1ccccc1)CCCC2", "max dye-equivalent concentration": "inactive"}
{"smiles": "O=C(O)C1CCN(S(=O)(=O)N2CCOCC2)CC1", "max dye-equivalent concentration": "inactive"}
{"smiles": "CCC(C)Sc1nc2c(c(=O)[nH]c(=O)n2C)n1CC(O)COc1cccc2ccccc12", "note": "(centres undefined)", "max dye-equivalent concentration": "inactive"}
{"smiles": "O=C(Nc1cccc(Cl)c1)OCc1ccccn1", "max dye-equivalent concentration": "inactive"}
{"smiles": "Cn1nnnc1SCC(=O)N1CCN(C(c2ccccc2)c2ccccc2)CC1", "max dye-equivalent concentration": "inactive"}
{"smiles": "Cc1nc(SCC(=O)Nc2cc(C)on2)c2c3c(sc2n1)CCCC3", "max dye-equivalent concentration": "inactive"}
{"smiles": "Cc1nn(Cc2ccccc2)c(Cl)c1C(=O)OC1CCOC1=O", "note": "(centres undefined)", "max dye-equivalent concentration": "inactive"}
{"smiles": "COc1ccc(C(=O)OCC(=O)c2ccc(C)c(S(=O)(=O)N3CCOCC3)c2)cc1OC", "max dye-equivalent concentration": "inactive"}
{"smiles": "Cc1cc(=O)[nH]c(SCc2cc(Cl)ccc2OC(F)F)n1", "max dye-equivalent concentration": "inactive"}
{"smiles": "CCOC(=O)c1cc2n(c1C)-c1ccccc1C2=O", "max dye-equivalent concentration": "inactive"}
{"smiles": "CCOC(=O)c1cc2n(c1N)-c1ccccc1C2=O", "max dye-equivalent concentration": "inactive"}
{"smiles": "CC(=O)c1cc(-c2ccccc2)[nH]c1N1CCCC1", "max dye-equivalent concentration": "inactive"}
{"smiles": "CCC(=O)Nc1ccc2c(c1)nc(CCN1CCN(C)CC1)n2C", "max dye-equivalent concentration": "inactive"}
{"smiles": "C=CCNC(=O)c1ccc(C)c(Br)c1", "max dye-equivalent concentration": "inactive"}
{"smiles": "CC1(C)NC(=O)N(CCOc2cccc(Oc3ccccc3)c2)C1=O", "max dye-equivalent concentration": "inactive"}
{"smiles": "Nc1nnnn1/N=C/c1cccs1", "max dye-equivalent concentration": "inactive"}
{"smiles": "C=CCn1c2ccccc2c2nnc(SC(CC)C(=O)Nc3nc(C)c(C(=O)OCC)s3)nc21", "note": "(centres undefined)", "max dye-equivalent concentration": "46 nM (active)"}
{"smiles": "CC(NC(=O)CSc1nc2c(cc1C#N)CN(C)CC2)c1ccccc1", "note": "(centres undefined)", "max dye-equivalent concentration": "22 nM (active)"}
{"smiles": "c1ccc(-c2cn3cccnc3n2)cc1", "max dye-equivalent concentration": "5100 nM (active)"}
{"smiles": "CCCn1c(=NC(C)=O)c(C(=O)OCC)cc2c(=O)n3ccccc3nc21", "max dye-equivalent concentration": "3500 nM (active)"}
{"smiles": "C=CCN(c1ccc(C(N)=O)cc1)S(C)(=O)=O", "max dye-equivalent concentration": "inactive"}
{"smiles": "COc1cc(C2C(C#N)=C(C)NC3=C2C(=O)CC(C)(C)C3)ccc1O", "note": "(centres undefined)", "max dye-equivalent concentration": "13 nM (active)"}
{"smiles": "COc1ccc(-c2csc(N3CCN(Cc4ccc5c(c4)OCO5)CC3)n2)cc1", "max dye-equivalent concentration": "inactive"}
{"smiles": "Cc1nn2c3cc(N4CCOCC4)ccc3nc2c2ccccc12", "max dye-equivalent concentration": "inactive"}
{"smiles": "Cn1c(=O)cc(OCCCC(=O)N2CCN(c3ccccn3)CC2)c2ccccc21", "max dye-equivalent concentration": "inactive"}
